ST2 IL33 inh – inhibitors of human ST2 (IL1RL1) binding to IL-33, primary screen, biochemical, AlphaLISA | AlphaLISA ST2-Fc/biotin-IL-33 interaction, 1 h | inhibition, % for hits at 17 µM | 2.3% of 78,000 active; in the data active = inhibition above about 30%
Target sequence (Q01638 whole entry, looked up): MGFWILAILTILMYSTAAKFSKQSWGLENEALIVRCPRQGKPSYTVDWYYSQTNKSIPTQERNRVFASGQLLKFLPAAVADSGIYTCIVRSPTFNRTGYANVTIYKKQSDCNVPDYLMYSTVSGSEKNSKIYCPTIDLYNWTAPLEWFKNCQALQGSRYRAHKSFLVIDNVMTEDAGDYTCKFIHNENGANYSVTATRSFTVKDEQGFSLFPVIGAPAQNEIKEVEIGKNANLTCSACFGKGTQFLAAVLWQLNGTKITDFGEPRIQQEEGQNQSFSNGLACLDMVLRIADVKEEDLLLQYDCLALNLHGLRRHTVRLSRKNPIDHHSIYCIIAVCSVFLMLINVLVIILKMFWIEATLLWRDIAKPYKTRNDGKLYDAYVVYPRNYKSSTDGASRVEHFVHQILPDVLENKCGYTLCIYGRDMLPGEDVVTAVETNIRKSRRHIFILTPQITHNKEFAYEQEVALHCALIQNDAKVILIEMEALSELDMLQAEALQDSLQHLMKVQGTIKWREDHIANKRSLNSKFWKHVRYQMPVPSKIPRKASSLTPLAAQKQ
Hits are given with their value; n = inactive. The entries come from a sample that favours hits as a whole.

SMILES	ST2 IL33 inh
Cc1nc2ccccc2c2c1C(=O)N(c1ccc(F)cc1F)C2=O	n
CCOc1ccc2cc(-c3nnc(-c4cccc(OC)c4)o3)c(=O)oc2c1	n
O=C1CC(N2CCOCC2)C(=O)N1c1cccc(Cl)c1 (centres undefined)	n
O=S(=O)(NCc1nc2cccnc2n1Cc1ccccc1Cl)c1ccccc1Cl	n
Cc1nn(CCNS(=O)(=O)NCc2ccccc2)c(C)c1Cl	n
COc1ccc(Br)cc1CN1C(=O)CCC1(C)C(=O)NC1CCCC(C)C1C (centres undefined)	n
CC1=CC(C)(C)N(C(=O)CN2C(=O)c3ccccc3C2=O)c2ccccc21	n
Cc1ccc(C)n1-c1ccc(C(=O)O)c(C(=O)O)c1	88%
O=[N+]([O-])c1cc2c(cc1C=Nc1ccc(Cl)c(C(F)(F)F)c1)OCO2	n
Cc1cc(C(=O)NC2C3CC4CC(C3)CC2C4)ccc1[N+](=O)[O-] (centres undefined)	n
Cc1cnc(N(C)CCCc2cnn(C)c2)nc1N(C)C	n
CC1=CC[C@@H]2CN(C(=O)CCCn3cncn3)C[C@@H]2C1	n
O=C(O)C[C@@H]1CCN(C(=O)Cc2cccs2)C[C@@H]1CCN1CCOCC1	54.0%
Cc1ccc(SCC(=O)Nc2ccc(C)c(OCc3cc(=O)n4cccc(C)c4n3)c2)cc1	n
COc1ccc2nc(NC3=NC(c4ccccc4)CC(=O)N3)nc(C)c2c1 (centres undefined)	n
Cc1ccccc1CN1C(=O)C(C(C)C(=O)O)Sc2ccccc21 (centres undefined)	n
Cc1cc(-c2cccs2)n[nH]1	n
CC1CCc2cc(F)ccc2N1S(C)(=O)=O (centres undefined)	n
COCCCN1C(=O)N(Cc2ccccc2)C(=O)C12CCN(Cc1c(F)cccc1Cl)CC2	32%
O=C(c1ccn2nnnc2c1)N1CCCC(CCc2ccc(F)c(F)c2)C1 (centres undefined)	n
COc1ccc(C2=NN(S(=O)(=O)c3ccc(C)cc3)C(c3ccc(F)cc3)C2)cc1OC (centres undefined)	n
COc1ccc(NCC(O)Cn2c(C)c(C)c3ccccc32)cc1 (centres undefined)	32%
CN1CCN([C@@H]2[C@H](O)[C@H](CO)O[C@@H]2CNC(=O)Nc2cccc(Cl)c2)CC1	n
Cc1ccc(NC(=O)c2cccc(S(=O)(=O)Nc3cccc(C(=O)O)c3)c2)cc1	n
CCCOc1ccccc1C1CC(=O)C2=C(C1)Nc1ccccc1NC2c1ccc(OC)cc1 (centres undefined)	n
SMILES	ST2 IL33 inh
Cc1ccc(C(=O)Nc2nc(-c3ccccc3)cs2)c(Cl)c1	n
Cc1ccc(NC(=O)C2CCCCC2)cc1OCc1cc(=O)n2cccc(C)c2n1	n
CN(C)c1ccc(CN2C[C@H](O)C[C@H]2c2nc(-c3ccc4c(c3)OCO4)no2)cc1	n
NC(=O)[C@H](Cc1ccccc1)N1CC[C@H]2CN(C(=O)C3CCCCC3)CC[C@H]2CC1=O	n
CC1=C[C@@H](CNC(=O)c2ccc(C#N)cc2)[C@H](C(C)C)C[C@H]1CC(=O)NCc1cccnc1	n
CN(CCc1cnn(C)c1)C(=O)c1cc(COc2ccc3c(c2)OCO3)[nH]n1	n
CC1CCCC(NC(=O)c2ccc3c(c2)N(Cc2ccc(F)cc2)C(=O)CS3)C1C (centres undefined)	n
Cc1ccnn1CCC(=O)NC1CC(=O)N(C2CCCCCC2)C1 (centres undefined)	n
Cc1c(N=Cc2cc([N+](=O)[O-])ccc2N(C)C2CCCCC2)c(=O)n(-c2ccccc2)n1C	47%
COC(=O)c1c[nH]n2c(=O)c(Cc3ccccc3F)c(C)nc12	n
O=C1NCC(=O)N2CCN(C(=O)CCc3cccnc3)CC12 (centres undefined)	n
COc1ccc(Cl)cc1NC(=O)c1noc2c1CC(C(C)(C)C)CC2 (centres undefined)	n
CC1=C(C(=O)Nc2ccccn2)C(c2ccccc2)C2=C(CC(C)(C)CC2=O)N1 (centres undefined)	n
CC(=O)Nc1ccc(Nc2nc(C)cc(Nc3ccccc3)n2)cc1	n
COc1cccc(-n2c(SCC(=O)Nc3nccs3)nc3c([nH]c4ccccc43)c2=O)c1	n
COc1ccc(CC(=O)N2N=C(C)CC2(O)c2cccnc2)cc1 (centres undefined)	n
CC(=O)Oc1ccc([C@H]2C(C#N)=C(N)OC3=C2C(=O)CC(C)(C)C3)cc1	n
CCOc1ccccc1-c1nc(C(N)=O)c2c(n1)n(-c1ccc(C)c(C)c1)c(=O)n2Cc1ccccc1	n
COc1cc(NC(=O)NC[C@H]2O[C@@H](CO)[C@@H](O)[C@H]2N2CCN(c3cccc(C(F)(F)F)c3)CC2)cc(OC)c1	86%
Cc1cc(C(=O)NCc2ccc(F)cc2)ccc1[N+](=O)[O-]	52%
Oc1cc(O)cc(/C=C/c2ccc(O)c(O)c2)c1	33.0%
Cc1cc2c(cc1S(=O)(=O)N1CCCC1C(=O)NCc1ccccc1Cl)OCC(=O)N2 (centres undefined)	n
CN[C@@H]1[C@H](O)[C@H](CO)O[C@@H]1CNC(C)C	n
CC(=O)Nc1cccc(N(C)C)c1	n
CCNc1ccc(N)c(C)c1C	79.0%
COc1ccc(-c2ccc(/C=C3\C(=O)N(c4cccc(Cl)c4)N=C3C)o2)cc1[N+](=O)[O-]	49%
CC1=N/C(=C\c2ccc(Br)cc2)C(=O)O1	n
O=C(NC[C@H]1O[C@@H](CO)[C@@H](O)[C@H]1N1CCN(c2cccc(C(F)(F)F)c2)CC1)c1cccs1	n
Oc1oc(-c2ccc(Cl)cc2)nc1C=Nc1cc(Cl)ccc1Cl	n

Source: PubChem BioAssay (Paczesny and Yang Labs, IUPUI and University of Michigan)
